# LMNA splice mod – changes lamin A minigene splicing in HeLa cells | HeLa LMNA splicing GFP/RFP minigene ratio, 48 h | Potency, µM (top dose mostly 46.1 µM), usual class: inhibitors | 0.01% of 200,000 active | AID 1487; active means well fitted inhibition curve with a large enough effect in the signal ratio, with a control signal flat, not every such curve was filed as active; inconclusive means small, poorly fitted or top-dose-only effect, or effect the other way, or a change in a side signal; the % refers to the signal ratio
#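 S3 HeLa cells stably expressing lamin A-EGFP splicing minigene plus DsRed2, 600 cells/well, 48 h compound exposure at 37C. Laser-scanning cytometry; analysed as GFP (500-530 nm)/RFP (575-640 nm) total intensity ratio; 0.5% DMSO vehicle.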
# HttQ103 aggreg – mutant huntingtin aggregation inhibition | AID 1688 | Potency, µM (doses to about 46.1 µM), usual class: inhibitors | PC12 HttQ103-GFP aggregates, Acumen cytometry, 40 h | 1.1% of 220,000 active; active means well fitted curve in the direction sought with a large enough effect; inconclusive means small, poorly fitted or top-dose-only effect, or another doubt; inactive means no such curve, though single readings can be large; an effect the other way counts as inactive or inconclusive; further: nearly all actives have a fitted effect of over 60% in size
#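 Read-out: GFP aggregate count by laser scanning cytometer (488 nm excitation, 500-530 nm emission, 1–25 µm objects >6 SD above background). Cells: PC12, inducible HTTex1-Q103-GFP, 100 nM tebufenozide; compounds titrated.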
# HTT cytoprotect – protects HTT-Q103 PC12 cells, measured by ATP; PC12 HTT-Q103 induced, cytoprotection, ATP luminescence, 40 h; Potency, µM (titrated, usually from 56.4 µM), hits mostly activators; 0.14% of 230,000 active; active means well fitted curve in the direction sought with a large enough effect; inconclusive means small, poorly fitted or top-dose-only effect, or another doubt; inactive means no such curve, though single readings can be large; an effect the other way counts as inactive or inconclusive; further: nearly all actives have a fitted effect of over 45% in size
#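 Huntington model: PC12 line, ecdysone-inducible HTTQ103 exon1–GFP, tebufenozide 100 nM. Test articles in a dose series. Endpoint luminescence from cellular ATP.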
# JMJD2E inh – JMJD2E (human) inhibition; Potency, µM (top dose mostly 57.1 µM), usual class: inhibitors; 1.6% of 230,000 active; JMJD2E catalytic domain, FDH-coupled NADH fluorescence (FDH is formaldehyde dehydrogenase); B2RXH2; further: nearly all actives have a fitted effect of over 50% in size
# Target sequence (B2RXH2 1-337 limits assumed): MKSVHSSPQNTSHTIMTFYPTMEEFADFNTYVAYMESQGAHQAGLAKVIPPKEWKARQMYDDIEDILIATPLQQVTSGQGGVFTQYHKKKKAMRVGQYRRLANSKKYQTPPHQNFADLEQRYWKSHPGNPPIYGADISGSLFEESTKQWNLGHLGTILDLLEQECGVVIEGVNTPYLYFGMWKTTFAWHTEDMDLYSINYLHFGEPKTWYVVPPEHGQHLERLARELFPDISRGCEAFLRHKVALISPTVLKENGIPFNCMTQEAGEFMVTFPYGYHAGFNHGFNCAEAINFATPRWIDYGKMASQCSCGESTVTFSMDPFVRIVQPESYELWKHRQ
# HPGD block – HPGD (human) dehydrogenase inhibition; P15428; purified HPGD, NADH fluorescence kinetic, PGE2 substrate; Potency, µM, actives largely listed as inhibitors; 4.3% of 150,000 active
# Target sequence (P15428 whole entry, looked up): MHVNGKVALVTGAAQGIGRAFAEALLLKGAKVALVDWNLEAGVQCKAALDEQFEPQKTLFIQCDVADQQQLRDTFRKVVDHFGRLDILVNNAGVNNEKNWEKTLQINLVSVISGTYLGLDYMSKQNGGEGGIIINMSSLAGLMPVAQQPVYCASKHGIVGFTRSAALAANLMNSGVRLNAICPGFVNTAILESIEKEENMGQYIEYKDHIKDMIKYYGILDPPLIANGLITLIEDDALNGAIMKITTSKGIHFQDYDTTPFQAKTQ
#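 20 nM HPGD preincubated 15 min at room temperature with compound in 50 mM Tris-HCl pH 8, 0.01% Tween 20. Started with 1 mM NAD+ and 30 uM prostaglandin E2; NADH fluorescence (360/450 nm) read 5 times over 30-s intervals, last minus first.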
# ALDH1A1 inh – blocks purified human ALDH1A1 activity | Potency, µM (doses to about 75.3 µM), hits mostly inhibitors | Purified ALDH1A1, NADH fluorescence, propionaldehyde substrate | AID 1030 | P00352 | 7.3% of 220,000 active
# A number is an active result; - = inactive; ? = inconclusive; . = no result shown; ! = not confirmed by another sample; [ ] = remark or other dose. Hits are enriched below; roughly 9.2% of the tested compounds scored in any of these assays. Unless noted, the call rests on the fitted dose curve; in most records, active means well fitted inhibition curve with a large enough effect (not every such curve was filed as active); inconclusive means small, poorly fitted or top-dose-only effect, or another doubt; inactive means no such curve, though single readings can be large or run the other way.
SMILES,LMNA splice mod,HttQ103 aggreg,HTT cytoprotect,JMJD2E inh,HPGD block,ALDH1A1 inh
CCOC(=O)c1sc(=S)n(-c2cc(F)ccc2F)c1N,?,-,-[0.074 µM],-,25µM,20µM
Cc1cc(C)c2c(-n3cccc3)c(C(=O)NNS(=O)(=O)c3ccc(Br)cc3)sc2n1,-,-,-,-,-,0.089µM
Cc1ccc(-c2noc(CSc3nnnn3C3CCCCC3)n2)cc1,-,?,-,-,-,14.1µM
O=C(Nc1ccccc1O)c1nc(Cl)ccc1Cl,-[9.22 µM],-,-,-,.,?
Cc1ccc(S(=O)(=O)n2cnc3cc([N+](=O)[O-])ccc32)cc1C,-,-,-,-,-,-
COc1ccc(S(=O)(=O)Cc2ccc(C(=O)N3CCN(Cc4ccccc4)CC3)o2)cc1,-,-,-,-,-,12.6µM
O=C(/C=C/c1ccco1)N1CCCC(c2ccccc2)C1 (centres undefined),?,-[9.22 µM],-[10 µM],-,.,10µM
CN(CC(=O)N1CCCc2c1c(=O)oc1ccc(O)cc21)Cc1ccccc1,-,-,-[10 µM],?,-,12.6µM
Cc1cccc(-n2c(-c3csc(C(C)C)c3)n[nH]c2=S)c1,-,-,-,-,?,16µM
OC[C@@H](O)C(O[C@@H]1O[C@@H](CO)[C@H](O)[C@H](O)[C@H]1O)[C@H](O)[C@@H](O)CO (some centres undefined),-,-,-,.,.,.
CCCCC(CC)C/C=C1\CC(C(=O)OCC)Oc2ccccc21 (stereo not drawn) (tested in a mixture with another compound),.,.,-,.,-,-
Cc1ccc(-c2ccc(=O)n(CC(=O)N3CCN(c4cccc(C)c4)C(C)C3)n2)cc1 (centres undefined),-,-,-,-,-,-
O=C1CCCN1CCCNC(=S)Nc1ccc(Nc2ccccc2)cc1,.,-,-,-,.,14µM
O=C(NCc1ccco1)c1scc2c1OCCO2,-,-,-,-,-,22.4µM
CCC(=O)N1CCN(c2ccccc2NC(=S)NC(=O)c2cccc([N+](=O)[O-])c2)CC1,?,-,.,-,.,14.1µM
COc1ccc(NCC(=O)N/N=C(\C)c2cc3ccccc3o2)cc1,.,-,-,?,.,25µM
Nn1cnc2c(c1=O)C1(CCCCC1)Cc1ccccc1-2,?,-,.,-,-,?
CCCCC(=O)NC(=S)Nc1nnn(CCC)n1,?,-,-,-,.,0.5µM
COc1cc(NC(=S)NCc2cccs2)cc(OC)c1,-,-,?,-,17.8µM,-
CCOC(=O)CSc1n[nH]c(=S)s1,.,-[9.22 µM],-[10 µM],10µM,.,.
CN1C(=S)SC(/[N+]([O-])=C/c2ccc(Cl)cc2)C1(C)C (centres undefined),.,-[9.22 µM],-[10 µM],-,.,.
CC(NC(=O)c1ccc(Br)s1)C1CCCO1 (centres undefined),-,-,-,-,32µM,?
NNC(=O)c1sc2cc(C(F)(F)F)cnc2c1-c1cccs1,.,-[9.22 µM],-[10 µM],-,.,0.199µM
O=C1C=C[C@@H](O)[C@H]2[C@@H]3C(=O)N(C[C@@H]4CCCO4)C(=O)[C@@H]3CC[C@H]12,.,.,-[10 µM],.,.,?
O=C(CSc1nccn1-c1cccc(Cl)c1)NC1CCCC1,-,-,-,-,16µM,-
SMILES,LMNA splice mod,HttQ103 aggreg,HTT cytoprotect,JMJD2E inh,HPGD block,ALDH1A1 inh
COc1ccc(NC(=O)CC(C)n2nc(C)cc2C)cc1Cl (centres undefined),-,.,.,.,.,.
O=C(CS(=O)(=O)c1cccc2nsnc12)Nc1ccc(F)cc1,-,.,.,.,.,.
Cc1ccc(CN2CCN(Cc3cc(=O)c4ccccc4[nH]3)CC2CCO)o1 (centres undefined),.,-[9.22 µM],-[10 µM],-,.,18µM
CCOC(=O)c1ccc2c(c1)nc(SCC(=O)N1CCCCC1)n2CC,-,-,-[10 µM],-,5µM,?
Cc1nc(N/N=C/c2ccccn2)sc1C,?,?,-[10 µM],13µM,-,-
Brc1ccc([C@H]2CN3CCSC3=N2)cc1,?,.,-[1.9 µM],11µM,-,-
Cn1c(SCc2ccc(Cl)cc2)nnc1C1CC1,-,-[9.22 µM],?,?,.,12µM
COC(=O)[C@@H]1[C@@H](C)N(CCc2cc(OC)c(OC)c(OC)c2)C(=O)N[C@H]1c1ccccc1,?,.,-[10 µM],-[11.4 µM],-,-[13.5 µM]
O=C(COC(=O)C1CC(O)CN1S(=O)(=O)c1ccc(Cl)cc1)c1ccccc1 (centres undefined),-,-,-[10 µM],-,-,?
Cc1cccc(NC(=O)CCS(=O)(=O)c2cccc3nsnc23)c1C,-,-,-,-,?,25µM
Cc1nn(C)c(N)c1-c1ccccc1,.,-,-,-,.,-
O=C(Nc1ccc2c(c1)OCO2)c1ccccc1SCC(=O)N1CCCC1,-,?,-[10 µM],-,28.2µM,1.26µM
Cc1c(Cc2ccccc2)sc(NC(=O)C(C)(C)C)c1C(N)=O,.,?,-,-,.,8.9µM
COc1ccc(/C=N/NC(=O)CNC(=O)C2COc3ccccc3O2)cc1OC (centres undefined),-,-,-[1.9 µM],-,-,?
COC(=O)C1=C(C)NC(=O)/C1=C\c1cc(C)n(-c2ccccc2)c1C,.,-,-,-,.,25.1µM
COc1ccc(-n2ncc(C(=O)NCc3cccs3)c2C2CCN(C(=O)OC(C)(C)C)CC2)cc1,-,.,.,.,.,.
O=C1C2Cc3c([nH]c4ccccc34)C(c3ccccc3)N2C(=O)C2Cc3c([nH]c4ccccc34)C(c3ccccc3)N12 (centres undefined),.,.,-[10 µM],.,.,-[13.5 µM]
CN(C)c1ccc(/C=N\NC(=O)c2cccc3cc[nH]c23)cc1,.,-[9.22 µM],-[10 µM],?,.,.
CC(C)c1ccc2c(c1)CC[C@H]1[C@@](C)(CN)CCC[C@@]21C,.,.,-[10 µM],.,-,-[13.5 µM]
CCCCCCN(C(=O)CCCCCN1C(=O)NC(c2ccc(-c3ccccc3)cc2)C(C(=O)OCc2ccccc2)=C1C)C(C(=O)NCCCC)c1ccc(OCC(=O)OC)c(C(=O)OC)c1 (centres undefined),.,-[9.22 µM],-[10 µM],-,.,.
O=C(O)c1cccc(-n2cccc2/C=C2\NC(=O)N(Cc3ccc(F)cc3)C2=O)c1,-,-,?,-,.,-
CC1CCCC(NS(=O)(=O)c2ccc3c(c2)OCCO3)C1C (centres undefined),-,?,-[10 µM],-,-,14µM
COc1ccc(-c2nnc(SCc3ccccc3F)o2)cc1,-,-,-,-,-,-
Cc1nc(Nc2ccccc2)c2nc(-c3ccccc3)n(CCCN3CCCCC3C)c2n1 (centres undefined),.,.,-,-,-,-
COCc1cc(C)nc(SCC[N+](C)(C)CC(=O)Nc2cccc(C(F)(F)F)c2)c1C#N,.,?,-,?,.,11.2µM
SMILES,LMNA splice mod,HttQ103 aggreg,HTT cytoprotect,JMJD2E inh,HPGD block,ALDH1A1 inh
COc1ccccc1NC(=O)c1ccc(-c2nn(C)c(=O)c3ccccc23)cc1,?,-[9.22 µM],-[10 µM],-,.,-
Cc1ccc(-c2ccc(CCC(=O)O)o2)cc1,-,-,-,?,-,?
Cc1cccc(CN2C(=O)CC(c3ccc(Cl)cc3)c3c(C)nn(-c4nc(C)cc(C)n4)c32)c1 (centres undefined),-,.,.,.,.,.
Cc1ccc(-c2nc(NC(=O)CSc3nnc(C)s3)ns2)cc1,-,?,-,-,?,?
Cc1cc(C)n2cc(CSc3nnnn3-c3ccccc3)nc2n1,-,-,-[0.074 µM],?,?,?
COc1ccccc1NC(=O)N1CCC(C(=O)c2ccc(F)cc2)CC1,-,-,-[10 µM],-,-,-
